# Source: PubChem BioAssay (National Center for Advancing Translational Sciences (NCATS))
# Lassa entry inh: Lassa virus entry inhibition. Potency, µM (series often up to 37.9 µM), for the others: top-dose activity change, negative = inhibition, hits mostly inhibitors. Lassa virus pseudotype entry inhibition, cell reporter. AID 540256. actives 1.2% (n = 300,000); calls by dose curve; tested in HEK293 cells; also: potency is read from the fitted curve at half-maximal effect; nearly all actives have a fitted effect of over 50% in size
# Marburg entry inh: Marburg virus entry inhibition; Marburg virus pseudotyped entry inhibition, cell reporter; Potency, µM (highest dose often 37.8 µM), for inactives: top-dose activity change, negative = inhibition, actives largely listed as inhibitors; actives 1.8% (n = 300,000); AID 540276; calls by dose curve; tested in HEK293 cells; also: potency is read from the fitted curve at half-maximal effect
# VACV mCherry inh: inhibitors of vaccinia virus infection (mCherry reporter signal) | Vaccinia virus mCherry reporter infection, fluorescence | Potency, µM (doses to about 36.5 µM), for inactives: at the highest dose activity change, negative = inhibition, hits mostly inhibitors | actives 0.63% (n = 310,000) | AID 720579; calls by dose curve; tested in A549 cells; also: potency is read from the fitted curve at half-maximal effect; nearly all actives have a fitted effect of over 35% in size
# FMDV inh: foot and mouth disease virus antiviral activity. actives 1.2% (n = 410,000). Potency, µM (titrated, usually from 57.9 µM), inactives show top-dose activity change, negative = inhibition, most hits filed as inhibitors. FMDV antiviral cell-based qHTS; calls by dose curve; tested in HEK293T cells; also: read-out not given here; potency is read from the fitted curve at half-maximal effect; nearly all actives have a fitted effect of over 45% in size
# HCMV antiviral: blocks human cytomegalovirus replication. HFF cells, HCMV-luciferase reporter, 72 h; active compounds read low. activity change, negative = inhibition, % at 57.5 µM. actives 4.5% (n = 410,000). AID 1259415; in the data active = activity change below about -60%; inconclusive = no clear call, values can overlap the other calls; inactive = above about -39%
#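 Luciferase read-out from HCMV-luciferase-infected HFFs (MOI 1 PFU/cell) 72 h post infection at 37C; compounds added after 16 h cell attachment; activity normalized between buffer-only basal and Salinomycin (10uM) inhibitor controls.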
# VACV Venus inh: vaccinia inhibition (Venus reporter) | Vaccinia virus Venus reporter expression, fluorescence | Potency, µM (doses to about 36.5 µM), without a hit: top-dose activity change, negative = inhibition, hits mostly inhibitors | actives 0.46% (n = 330,000) | AID 720580; calls by dose curve; tested in A549 cells; also: potency is read from the fitted curve at half-maximal effect; nearly all actives have a fitted effect of over 30% in size
# * = called active by the depositor; i = inactive; ? = inconclusive; / = not tested or not shown; ! = not confirmed by another sample; [ ] = another dose, or the depositor's remark. Rows were chosen to be rich in hits. Some 6.5% of all compounds tested hit in one or more screens of this group. % is scaled to controls: 0 for no effect and ±100 for the full control effect.
SMILES,Lassa entry inh,Marburg entry inh,VACV mCherry inh,FMDV inh,HCMV antiviral,VACV Venus inh
Cc1cc2nc(-c3ccccc3)c(-c3c(F)cc(F)cc3F)nc2cc1C,/,/,/,/,-14,/
COc1ccc(Nc2cc(C)c3ccccc3n2)cc1,-10%[46.1 µM],?,-26%,12%,57,-11%
CC(=O)OC1CC2(O)C3CCC4CC(O)CCC4(C)C3CCC2(C)C1C1=CC(=O)OC1 (stereo unspecified),?,?,35µM*,?,-97*,?
O=c1c2ccccc2oc2ccc(-c3ccoc3)cc12,/,/,-4%,/,/,-6%
CC(C)Nc1ncnc2c1ncn2[C@H]1CN(Cc2ccc(-c3ccccc3)cc2)C[C@@H](CO)O1,/,/,16%,?,-66*,-23%
COc1ccc(C)cc1NC(=O)c1ccc2nc(Cc3ccccc3)oc2c1,-13%[46.1 µM],/,-4%,0%,-23,14%
CC(C)c1ccc(NC(=O)N[C@H]2CC[C@@]34CCCN3C(=O)CCC[C@H]4C2Cc2ccccc2)cc1 (stereo partly specified),/,/,/,/,9,/
O=C(Cn1cc(C(F)(F)F)ccc1=O)N/N=C/c1ccc(F)cc1,1%,7%[46.1 µM],2%,13%,0,-2%
Cc1nc2[nH]c(=S)[nH]c2c(=O)[nH]1,9%[46.1 µM],15%[46.1 µM],i,16%,-64*,-16%
CCOC(=O)c1ccc(-c2c(-c3ccccc3OC)oc3ccccc23)cc1F,/,/,i,3%,-1,5%
O=C(C[n+]1ccccc1)c1cccc([N+](=O)[O-])c1,/,/,-12%,/,/,-5%
Cc1noc(C)c1-c1nc(Nc2ccc(F)cc2)c2ccccc2n1,/,/,/,-21%,/,/
Cc1ccc2c(c1)C(=O)C(=O)N2CCCOc1ccccc1C,/,/,/,7%,-15,/
Cc1ccc(CSc2ncnc3onc(C)c23)cc1,-15%,?,-20%,-15%,?,-8%
O=C(Cn1c(SCC(=O)Nc2ccc(F)cc2)nc2ccccc21)NCc1ccc(Cl)cc1,?,/,?,-25%,-74*,-23%
Cc1[nH]c2ccccc2c1C(=O)C(=O)Nc1ccc2c(c1)OCCO2,20%[46.1 µM],?,-5%,25%,82,-19%
CCOc1ccc(S(=O)(=O)N2CCCC2)c2ccccc12,/,/,?,?,-30,-15%
NC(=S)NNc1ccnc2cc(Cl)ccc12,9%,?,?,-15%,-13,-20%
CCOc1cc(/C=C/c2cc(C(F)(F)F)[nH]c(=O)n2)ccc1O,?,?,?,?,-98*,-23%
c1cncc(-c2nc(NCCN3CCOCC3)c3ccccc3n2)c1,/,/,16%,-2%,/,19%
O=C(NCc1ccccc1Cl)NCc1noc2ccccc12,-20%[46.1 µM],/,3%,27%,39,-5%
COc1ccc(OC)c(CCNC(=O)c2csc3c2CCCCC3)c1,/,?,-11%,33%,-62*,1%
O=[N+]([O-])c1cccc(N=Nc2ccc(O)cc2O)c1,?,2.8µM*,?,-9%,-80*,?
Cc1ccccc1C1=NC(C)(CC(=O)Nc2ccc(F)cc2F)ON1C (stereo unspecified),/,/,/,/,-3,/
CC(=O)c1cccc(CN2CCC(C(=O)Nc3cccc(-c4ccn[nH]4)c3)CC2)c1,3%,?,-4%,32µM*,?,-17%
SMILES,Lassa entry inh,Marburg entry inh,VACV mCherry inh,FMDV inh,HCMV antiviral,VACV Venus inh
Cc1cnc(-n2ncc(C(=O)NCCN3CCOCC3)c2C(C)C)nc1-c1ccc(F)cc1,/,/,-3%,9%,/,-2%
CNCCCC1c2ccccc2C=Cc2ccccc21,?,3.5µM*,-10%,-17%,-6,?
CCOC(=O)c1c(N)n(CCCOC(=O)c2ccco2)c2nc3ccccc3nc12,?,?,?,?,-21,10µM*
CC(=O)c1cccc(NC(=O)CSc2ccc(-c3ccccn3)nn2)c1,?,?,?,-26%,10,-24%
O=C(NCc1cccc(Cl)c1)c1ccc(NC(=O)N2CC3CCCN3c3ccccc32)cc1 (stereo unspecified),-9%[46.1 µM],/,-18%,-11%,4,-10%
C[C@]12CCC(=O)C[C@@H]1CC[C@@H]1[C@@H]2CC[C@]2(C)[C@@H](C(=O)COC(=O)CCC(=O)O)CC[C@@H]12,4%[46.1 µM],0%[46.1 µM],-17%,-15%,-61*!,-22%
Cc1ccc(C)c(NS(=O)(=O)c2cc(C(=O)NCc3ccncc3)ccc2C)c1,-6%,?,-23%,39%,-69*,-9%
C=CCOC(=O)C1=C(C)N(CC)C(=O)NC1c1ccccc1 (stereo unspecified),/,-5%[14.2 µM],/,/,/,/
O=C(Nc1ccc(Cl)c(Cl)c1)c1cccc(S(=O)(=O)NCc2cccnc2)c1,13µM*,?,28µM*,?,-95*,?
COC(=O)Cn1c(=NC(=O)c2cc(-c3cccs3)nc3ccccc23)sc2cc(S(N)(=O)=O)ccc21,?,?,?,-27%,14,?
O=C(Nc1ccncc1)c1ccc2c(c1)OCCO2,-18%,-25%,/,-20%,-13,-25%
Cn1ncc(Cl)c(Oc2ccc(Cl)cc2)c1=O,?,?,?,-9%,59,?
Oc1ccc(/C=N/Nc2ccc(C(F)(F)F)cn2)c(O)c1,/,/,/,/,-94*,/
CC(=O)Nc1ccc(NC(=O)C(C)OC(=O)c2ccc(S(=O)(=O)N3CCCCCC3)cc2)cc1 (stereo unspecified),?,?,i,2%,-72*,0%
CCC(=O)Nc1ccccc1-c1nc2ccccc2n(C(CC)C(=O)Nc2cccc(Cl)c2)c1=O (stereo unspecified),-13%[46.1 µM],-15%[46.1 µM],?,?,-108*,?
O=C(NCCc1ccc(Cl)cc1)C1CCC(CNc2nc(=S)[nH]c3ccccc23)CC1 (stereo unspecified),-15%,?,-4%,-10%,-82*,-2%
O=C(NC1CCCCC1)C(c1ccccc1F)N(C(=O)c1csnn1)C1CCCC1 (stereo unspecified),-4%[46.1 µM],?,-24%,-3%,-60*,1%
O=C1NC(c2cccc3ccccc23)Nc2ccc(Cl)cc21 (stereo unspecified),?,?,?,0%,-73*,11µM*
CNCCC=C1c2ccccc2C=Cc2ccccc21,/,/,-1%,-17%,-2,-22%
COc1ccc(/C=N/NC(=O)c2ccoc2C)cc1OC,?,6%,-12%,-12%,24,0%
